Results filed as inconclusive are left out. The source made the active and inactive calls. Calls follow the shape of the dose curve; as a rule, active = well fitted curve in the direction sought with a large enough effect; inconclusive = small, poorly fitted or top-dose-only effect, or another doubt; inactive = no such curve, though single readings can be large; an effect the other way counts as inactive or inconclusive.
Assays:
[1] = qHTS of pediatric cancer cell lines to identify multiple opportunities for drug repurposing: Primary screen for TC32 cells (AID 1347089); also: nearly all actives have a fitted effect of over 60% in size; also: potency is read from the fitted curve at half-maximal effect
In short: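 Measured quantity: luminescence from CellTiter-Glo, reflecting metabolically active TC32 cells following 48 h of compound. Curves came straight from multi-point titrations, with 8 or 11 points in primary and 11 in confirmatory screening.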

[2] = qHTS of pediatric cancer cell lines to identify multiple opportunities for drug repurposing: Primary screen for SJ-GBM2 cells (AID 1347091); also: potency is read from the fitted curve at half-maximal effect
In short: (§1)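 Viability measured as metabolically active cells via CellTiter-Glo luminescence following 48 hours of compound exposure, 11-point dilutions in confirmatory testing. 500-1,000 cells/well plated 5 hours before dosing; controls were DMSO and 2.3 µM bortezomib.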

[3] = qHTS of pediatric cancer cell lines to identify multiple opportunities for drug repurposing: Primary screen for A673 cells (AID 1347092); also: nearly all actives have a fitted effect of over 45% in size; also: potency is read from the fitted curve at half-maximal effect
In short: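 Cells are plated, rested 5 h, dosed by pintool, incubated 48 h, then lysed with CellTiter-Glo and read by luminescence. DMSO is the neutral control; bortezomib at 2.3 uM final is the positive control.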

[4] = qHTS of pediatric cancer cell lines to identify multiple opportunities for drug repurposing: Primary screen for SK-N-MC cells (AID 1347093); also: potency is read from the fitted curve at half-maximal effect
In short: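 Metabolically active cells were quantified by ATP-dependent luminescence (CellTiter-Glo, 15 min at room temperature) following 48 h treatment. Cells had been plated at 500-1,000 per well and settled for 5 h beforehand.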

[5] = qHTS of pediatric cancer cell lines to identify multiple opportunities for drug repurposing: Primary screen for BT-37 cells (AID 1347094); also: potency is read from the fitted curve at half-maximal effect
In short: (§2)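 Readout: CellTiter-Glo luminescence, 48 h treatment. Controls DMSO (neutral) and bortezomib 2.3 µM final (positive). Potency and efficacy taken from primary-screen concentration-response curves.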

[6] = qHTS of pediatric cancer cell lines to identify multiple opportunities for drug repurposing: Primary screen for NB-EBc1 cells (AID 1347095); also: potency is read from the fitted curve at half-maximal effect
In short: as §2

[7] = qHTS of pediatric cancer cell lines to identify multiple opportunities for drug repurposing: Primary screen for U-2 OS cells (AID 1347096); also: nearly all actives have a fitted effect of over 50% in size; also: potency is read from the fitted curve at half-maximal effect
In short: (§3)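 Viability after 48 h compound treatment at 37C, 500-1,000 cells/well, read as ATP luminescence with CellTiter-Glo. Primary screens used 11-point (MIPE, 0.78 nM-46 µM) or 8-point (NPC, 0.59 nM-46 µM) final concentrations; follow-up screens used 11-point dilutions.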

[8] = qHTS of pediatric cancer cell lines to identify multiple opportunities for drug repurposing: Primary screen for Saos-2 cells (AID 1347097); also: nearly all actives have a fitted effect of over 40% in size; also: potency is read from the fitted curve at half-maximal effect
In short: as §2

[9] = qHTS of pediatric cancer cell lines to identify multiple opportunities for drug repurposing: Primary screen for SK-N-SH cells (AID 1347098); also: nearly all actives have a fitted effect of over 65% in size; also: potency is read from the fitted curve at half-maximal effect
In short: (§4)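 Cells (500-1,000/well) rested 5 h, then received compounds for 48 h; metabolically active cells were measured by CellTiter-Glo luminescence. Final concentrations spanned up to 46 µM (MIPE, 11-point) or 0.59 nM-46 µM (NPC, 8-point) in primary screens, 11-point in follow-ups.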

[10] = qHTS of pediatric cancer cell lines to identify multiple opportunities for drug repurposing: Primary screen for NB1643 cells (AID 1347099); also: nearly all actives have a fitted effect of over 50% in size; also: potency is read from the fitted curve at half-maximal effect
In short: as §2

[11] = qHTS of pediatric cancer cell lines to identify multiple opportunities for drug repurposing: Primary screen for LAN-5 cells (AID 1347100); also: potency is read from the fitted curve at half-maximal effect
In short: as §3

[12] = qHTS of pediatric cancer cell lines to identify multiple opportunities for drug repurposing: Primary screen for BT-12 cells (AID 1347101); also: nearly all actives have a fitted effect of over 25% in size; also: potency is read from the fitted curve at half-maximal effect
In short: as §4

[13] = qHTS of pediatric cancer cell lines to identify multiple opportunities for drug repurposing: Primary screen for Rh18 cells (AID 1347102); also: nearly all actives have a fitted effect of over 65% in size; also: potency is read from the fitted curve at half-maximal effect
In short: as §3

[14] = qHTS of pediatric cancer cell lines to identify multiple opportunities for drug repurposing: Primary screen for OHS-50 cells (AID 1347103); also: nearly all actives have a fitted effect of over 40% in size; also: potency is read from the fitted curve at half-maximal effect
In short: as §4

[15] = qHTS of pediatric cancer cell lines to identify multiple opportunities for drug repurposing: Primary screen for RD cells (AID 1347104); also: nearly all actives have a fitted effect of over 55% in size; also: potency is read from the fitted curve at half-maximal effect
In short: as §2

[16] = qHTS of pediatric cancer cell lines to identify multiple opportunities for drug repurposing: Primary screen for control Hh wild type fibroblast cells (AID 1347106); also: nearly all actives have a fitted effect of over 55% in size; also: potency is read from the fitted curve at half-maximal effect
In short: as §3

[17] = qHTS of pediatric cancer cell lines to identify multiple opportunities for drug repurposing: Primary screen for DAOY cells (AID 1347090); also: series mostly up to about 46 µM; nearly all actives have a fitted effect of over 55% in size
In short: as §1

[18] = qHTS of pediatric cancer cell lines to identify multiple opportunities for drug repurposing: Primary screen for MG 63 (6-TG R) cells (AID 1347105); also: nearly all actives have a fitted effect of over 50% in size
In short: as §2

Measured: Potency

CC[C@@H]1C(=O)N(C)c2cnc(Nc3ccc(C(=O)NC4CCN(C)CC4)cc3OC)nc2N1C1CCCC1
active: [1] 0.234 µM | [2] 0.0372 µM | [3] 0.0372 µM | [4] 0.059 µM | [5] 0.172 µM | [6] 0.148 µM | [7] 14.8 µM | [8] 0.0469 µM | [9] 2.41 µM | [10] 1.32 µM | [11] 0.0332 µM | [12] 0.172 µM | [13] 5.9 µM | [14] 0.0544 µM | [15] 0.059 µM | [16] 23.5 µM

CCCNC(=O)Nc1ccc(Oc2ncnc3cc(OC)c(OC)cc23)cc1Cl
not listed: [2] | [6] | [11] | [18]
inactive: all other assays above

Cc1ccc(CN2CCNCC2)cc1NC(=O)CNc1ccc(F)c(F)c1
active: [9] 19.2 µM
not listed: [2] | [3] | [8] | [13] | [14] | [15]
inactive: all other assays above

c1ccc2c(CCNc3ccc(Nc4ccncc4)cc3)c[nH]c2c1
active: [1] 20.8 µM | [2] 5.9 µM | [3] 18.7 µM | [4] 1.87 µM | [5] 4.32 µM | [6] 2.35 µM | [8] 14.8 µM | [9] 19.2 µM | [10] 5.26 µM | [11] 4.18 µM | [12] 21.7 µM | [14] 6.85 µM | [15] 26.4 µM
inactive: [7] | [16]

Reference: PubChem BioAssay (NCATS)
